# Bioassay records as filed in PubChem BioAssay.
# An excerpt weighted towards active compounds, which were near 7.9% of everything screened.
# FMDV antiviral: foot and mouth disease virus antiviral activity; FMDV antiviral cell-based qHTS; Potency, µM (highest dose often 57.9 µM), usual class: inhibitors; hit rate 1.2% among 410,000; calls by dose curve; tested in HEK293T cells; further: read-out not given here; nearly all actives have a fitted effect of over 45% in size
# Marburg entry inh: blocks Marburg virus binding to or entry into cells; Marburg virus pseudotyped entry inhibition, cell reporter; Potency, µM (series often up to 37.8 µM), hits mostly inhibitors; hit rate 1.8% among 300,000; AID 540276; calls by dose curve; tested in HEK293 cells
# HCMV inh: inhibitors of human cytomegalovirus | HFF cells, HCMV-luciferase reporter, 72 h; stronger effect = lower value | hit rate 4.5% among 410,000 | activity change, negative = inhibition, % at 57.5 µM; in the data active means activity change below about -60%; inconclusive means no clear call, values can overlap the other calls; inactive means above about -39%
#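 Two-dose cell screen: HFF monolayers treated with compounds and infected with luciferase-expressing HCMV at 1 PFU/cell, 72 h at 37C, then lysed for luciferase measurement.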
# LASV entry inh: Lassa virus entry inhibition. Lassa virus pseudotype entry inhibition, cell reporter. Potency, µM (highest dose often 37.9 µM), most hits filed as inhibitors. hit rate 1.2% among 300,000. AID 540256; calls by dose curve; tested in HEK293 cells; further: nearly all actives have a fitted effect of over 50% in size
# HCV inhibitor: inhibitors of hepatitis C virus infection | hit rate 3.4% among 340,000 | Huh7.5.1 HCVcc-Cre infection, luciferase reporter, 44 h | AID 651820 | Potency, µM (highest dose often 41.8 µM), most hits filed as inhibitors; active means well fitted inhibition curve with a large enough effect; inconclusive means small, poorly fitted or top-dose-only effect, or another doubt; inactive means no such curve, though single readings can be large or run the other way
#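 1,000 cells/well; 4 h culture; + compound; + HCVcc-Cre (~0.5 moi); 44 h; luciferase substrate, RT 15 min; read 15 sec.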
# Numbers stand for hits; - = inactive; ? = inconclusive; . = not tested or not shown; [ ] = remark or other dose.
SMILES,FMDV antiviral,Marburg entry inh,HCMV inh,LASV entry inh,HCV inhibitor
CS(=O)(=O)c1ccc2nc(NC(=O)Nc3cccc(Cl)c3)sc2c1,-,?,-,?,11µM
CCOCCCn1c(=N)c(C(=O)NC(C)c2ccccc2)cc2c(=O)n3cccc(C)c3nc21 (stereo unspecified),?,?,-73,-,.
COc1ccccc1-c1cc(C(F)(F)F)n2ncc(C(=O)N3CCc4ccccc4C3)c2n1,-,-,-,-,11.2µM
COc1ccc(S(=O)(=O)Nc2ccc3c(c2)N(C(C)=O)CCC3)cc1F,10µM,.,-,?,.
COc1cccc(NC(=O)CSc2nc3c(sc4ccccc43)c(=O)n2CCCN2CCCC2)c1,-,.,-102,.,?
CC1=CC(Cc2ccc(C)cc2)C(=O)N=N1 (stereo unspecified),.,-,.,.,.
Cc1ccc(NC(=O)CC2SC(=O)NC2=O)cc1 (stereo unspecified),-,-,-,-,-
O=C(Nc1ccccc1)c1ccc(S(=O)(=O)N2CCOCC2)cc1,-,-,-,-,-
Cc1ccc(OCC(=O)c2cc(C)n(C)c2C)c([N+](=O)[O-])n1,-,-,-71.4,?,-
Cc1nn(C(C)(C)C)c(C)c1/C=N/OC(=O)Nc1ccc(Cl)cc1,5.62µM,?,-100.8,?,?
COc1ccc(NC(=O)CSc2nc(-c3ccccc3)[nH]c2-c2ccccc2)cc1OC,-,?,-,?,.
O=C(Nc1cc(Cl)cc(Cl)c1)c1cccc(OC(F)F)c1,40µM,-,-75,-,?
COc1ccc(CCn2c(C)cc(C(=O)CN3C(=O)C(=O)N(C4CCCC4)C3=O)c2C)cc1OC,-,?,-,-,10µM
O=C(CSc1nc2ccsc2c(=O)n1Cc1ccccc1)NCc1ccco1,-,-,-,-,8.91µM
COc1ccc(C2=Nn3c(nnc3-c3ccccc3Cl)SC2)cc1OCC1CC1,-,.,-66.1,.,.
COc1ccccc1N1CCN(C(=O)c2cnn(-c3ccc(C)c(C)c3)c2C2CCN(C(=O)OC(C)(C)C)CC2)CC1,-,.,-,?,.
Cc1sc2ncnc(NCc3cccnc3)c2c1C,-,-,-61.1,-,?
CCc1cccc(CC)c1NC(=O)C1CN(S(=O)(=O)c2ccccc2)CCN1S(=O)(=O)c1ccccc1 (stereo unspecified),-,?,-,-,12.6µM
CC(C)=CCC1(CC=C(C)C)C(=O)C(C(=O)c2ccccc2)=C2OC(C)(C)CCC2(CC=C(C)C)C1=O (stereo unspecified),.,-,.,.,.
Cc1c(CN(C)C(=O)c2sc3cc(Cl)ccc3c2Cl)cnn1C,-,?,-84,-,22µM
CC(=O)OC1CC(OC2C(O)CC(OC3C(O)CC(OC4CCC5(C)C(CCC6C5CCC5(C)C(C7=CC(=O)OC7)CCC65O)C4)OC3C)OC2C)OC(C)C1OC1OC(CO)C(O)C(O)C1O (stereo unspecified),-,?,-97.6,0.1µM,0.794µM
CCOCCn1ccc2c(OCC(=O)Nc3cc(C)cc(C)c3)cccc2c1=O,-,.,-,-,.
COc1ccc([C@@H]2[C@@H](C(=O)N3CCOCC3)CC(=O)N2C(=O)Nc2ccc(C)c(Cl)c2)cc1,.,.,-,.,.
Cc1nc(CN2CCN(C(=O)NC3(c4ccccc4)CC3)CC2)cs1,-,-,-77.0,-,-
CCN(CC)C(=O)c1sc2c(c1C)c(=O)n(-c1ccc(C)c(C)c1)c(=O)n2CC(=O)Nc1ccc(OC)cc1OC,-,.,-,-,.
SMILES,FMDV antiviral,Marburg entry inh,HCMV inh,LASV entry inh,HCV inhibitor
O=C(Cn1cccn1)N1CCCC(N2CCN(c3cccc(C(F)(F)F)c3)CC2)C1 (stereo unspecified),-,-,-,-,.
COc1ccc(CCNC(=O)CN(c2ccc(C)cc2)S(=O)(=O)c2ccc(OC)cc2)cc1,-,-,-,-,.
CC(=O)c1ccc(OCC(O)CN2CCN(c3ccc(F)cc3)CC2)cc1 (stereo unspecified),-,-,-,-,-
COc1ccccc1N(C)S(=O)(=O)c1ccc(C(=O)Nc2nccs2)cc1,-,.,?,.,11.2µM
O=C(Nc1ccc(Cl)cn1)c1cccc(F)c1,-,?,-,-,?
CCn1c(=NC(=O)CS(=O)(=O)c2ccc(F)cc2)sc2cccc(OC)c21,?,?,?,-,?
C=CC[C@@H](CC(=O)N(CCO)Cc1ccccc1)C(=O)N[C@H](COC(=O)[C@@H](CC=C)CC(=O)OC(C)(C)C)C(C)(C)C,-,.,-,.,?
C=CCc1cccc(/C=N/NC(=O)c2ccc3nc[nH]c3c2)c1O,-,.,-100.6,.,?
NS(=O)(=O)c1ccc(NC(=S)NCCc2ccccc2)cc1,-,-,-,-,-
N#Cc1c(-c2ccccc2)cc(-c2ccc(O)cc2)nc1N,-,.,-,.,-
Cc1sc2ncnc(NCCN3CCOCC3)c2c1C,?,?,-76.3,-,11.2µM
CCN1CCCC1CN(Cc1cc2ccc(C)cc2[nH]c1=O)C(=S)Nc1ccc(OC)cc1 (stereo unspecified),-,-,?,?,-
Cc1cccc(N2CCN(S(=O)(=O)c3cc(C(=O)Nc4ccccc4Cl)ccc3F)CC2)c1C,-,.,?,?,.
Nc1ccc(N=Nc2ccccc2)c2cccnc12,-,.,-,.,2.5µM
O=C(Nc1ccccc1)OCCOc1ccccc1,-,-,-,-,13µM
O=c1cc(C(F)(F)F)[nH]c2c(OC(F)(F)F)cccc12,?,?,-94.9,-,-
Cc1cccc(N(Cc2ccccc2)C(=O)c2ccc(F)c(S(=O)(=O)N3CCOCC3)c2)c1,-,11µM,-,-,?
Nc1cc(S(=O)(=O)N2CCOCC2)ccc1Oc1cccc(Br)c1,?,?,-77,?,5µM
CCN(CC)CCNc1ccc(CO)c2oc3ccccc3c(=O)c12,-,.,-89.5,.,.
O=C(C1CCOC1)N1CCOc2ccc(CN3CCC(Oc4cccnc4)CC3)cc2C1 (stereo unspecified),-,.,.,.,.
COc1ccc(-n2cc(-c3ccccc3)[nH]c2=S)c(OC)c1,?,.,-65,.,?
CCc1nc(N2CCN(C(=O)c3ccccc3)CC2)c(C#N)c2c1COC(C)(C)C2,?,?,-62,?,?
CC(C)(C)CC(C)(C)NC(=O)C(=O)c1cccnc1,.,.,-,.,.
CN(Cc1cnc2nc(N)nc(N)c2n1)c1ccc(C(=O)N[C@H](CCC(=O)O)C(=O)O)cc1,.,0.0398µM,.,.,.
O=[N+]([O-])c1ccc(Sc2ccncn2)c([N+](=O)[O-])c1,28µM,.,-86,.,.
Cc1ccc(C)c(NC(=O)CSc2nc(C)cs2)c1,-,.,-,.,-
CCOC(=O)c1c(S(=O)(=O)N2CCC(C(=O)Nc3ccc(C)cc3C)CC2)c(C)n(C)c1C,-,.,-,?,.
Cc1ccccc1C(=O)Nc1cc(-c2cc(C(C)(C)C)oc2C)nn1C,-,?,-62.8,-,?
CCOC(=O)c1ccccc1NC(=O)c1c2c(nc3ccccc13)C(=O)N(C1CCCCC1)C2,-,.,-,-,.
